Experimental findings from ChEMBL document CHEMBL3988442, “University of Dundee, Small-Polar-MMV Screening Library” (2021) are described below.

The target of this assay is AMP-activated protein kinase, AMPK (Homo sapiens) (UniProt P54646+O43741+P54619+Q9UGJ0+Q9Y478+Q13131+Q9UGI9). Kind of assay: AMP-dependent Kinase enzyme assay. An in vitro enzyme assay that detects ADP turnover that is directly proportional to AMPK activity. This uses naive AMPK that is activated during the assay with MK-8722. The assay is classed as functional. On the set-up: scale not given: direction of the effect not stated beside the values. Conditions: 30 µM.
Consider `CC(CN1CCOCC1)n1cncc1-c1cnn(Cc2ccccc2)c1` (centres undefined), for which the Percent Effect came out at 2.92%.
The same measure for `O=C(c1cccc2ccnn12)N1CCCC1Cn1cccn1` (centres undefined): -1.71%; for `Cc1cc(C(=O)N2CCCC(c3ccc(C(=O)O)cc3)C2)c(C)o1` (centres undefined): 4.65%; for `COc1cccc(CC(=O)N2CCc3ncnc(NCCO)c3CC2)c1`: -1.01%.
`Cc1ccnc(C2(C)CCCN2S(=O)(=O)c2ccccc2)n1` (centres undefined): the Percent Effect is -5.61%.
The figure for `CC(C)CN(CC(F)(F)F)S(=O)(=O)c1cc(C(N)=O)n(C)c1` is -3.17%; for `CC(C)(C)Oc1ccc(NCC(=O)NCc2ccco2)cc1` it is 9.8%; for `Cc1nc2cc(C3CCOCC3)nn2c(NCC2COCCO2)c1C` (centres undefined) it is 1.07%.
The same measure for `Cc1nn(C2CCCC2)c2nc(C(C)(C)CN3CCN(C)CC3)[nH]c12`: 14.1%; for `CC(=O)N1CCCN(C(=O)NC(C)Cn2ccnc2)CC1` (centres undefined): -5.96%; for `CC(C)(C)c1noc(CCCC(=O)N2CCNC(=O)C2)n1`: -8.74%.
The same measure for `Cc1cc(CN(CC(N)=O)CC(C)C)no1`: -8.69%.
Take `CC(C)c1ccc(CC(=O)N2CCCC3(CN(C)C(=O)O3)C2)cc1` (centres undefined): the Percent Effect amounted to 15%.
The same measure for `COCc1ccccc1NC(=O)c1ccoc1`: -4.58%; for `CCc1ncc(CN2CCOC(Cc3cccc(F)c3)C2)cn1` (centres undefined): 6.71%; for `CNC(=O)C(c1cccc(Cl)c1)C(C)C` (centres undefined): -6.65%.
The figure for `Cc1nc(CN2CCN(S(=O)(=O)N3CCOCC3)CC2)oc1C` is -4.75%; for `Cc1cc(-c2ccnn2C)nc(C2CCN(S(C)(=O)=O)CC2)n1` it is 9.22%; for `Cc1ccc(-c2ccccc2CC2CNCCNC2=O)c(C)c1` (centres undefined) it is 2.34%.
As to `Cc1cnc(C(=O)N2CCN(c3ncc4c(n3)CCOC4)CC2)cn1`, the Percent Effect came to 15.1%.
As for `COc1ccc(CN2CC[C@@]3(O)CCCC[C@H]3C2)cc1C(=O)O`, the Percent Effect is -10%.
The same measure for `CC(C)c1ccc(CN2CCCC3(CC2)CN(C)C(=O)O3)cc1` (centres undefined): 9.6%; for `O=C1CCC2(CCCN(CCn3cc(Cl)cn3)C2)CN1C1CCCC1` (centres undefined): 14.4%.
Consider `CC(C)c1nn(C)cc1CNCc1cccc(N(C)C)c1`, for which the Percent Effect was -15.4%.
As for `CCN(CC)S(=O)(=O)c1ccc(NC(=O)C(C)(C)C)cc1`, the Percent Effect turned out to be 3.46%.
Turning to `CCOc1ccc(CN(C)C(=O)c2nc(N3CCCC3)ncc2Cl)cc1`, the Percent Effect is -1.93%.
The figure for `Cc1noc(C)c1C(=O)N(C)C(C)c1ccc(S(C)(=O)=O)cc1` (centres undefined) is -2.19%; for `c1cncc(OC2CCN(CCn3cc4ccccc4n3)CC2)c1` it is 13.1%.
Consider `COc1ccccc1N1CCN(C(=O)CCc2nncn2C)C(C)C1` (centres undefined), for which the Percent Effect was 24.5%.
The same measure for `Cn1cc(Cl)c(CN(Cc2ccsc2)CC2CCCO2)n1` (centres undefined): 2.65%.
The same measure for `COc1cc(NC2CCCN(c3ncccn3)C2)cc(OC)c1` (centres undefined): -64.1%; for `CC(C)N(CC(=O)Nc1cccc(C(=O)N(C)C)c1)C1CC1`: 1.38%; for `CCNC(=O)c1ccc(NC(=O)N(C)Cc2cccn2C)c(C)c1`: 12.2%.
The figure for `CN(Cc1ccccc1)S(=O)(=O)N1C[C@@H](C(=O)O)[C@H](C2CC2)C1` is 3.92%; for `CCC(Nc1ccc(CCN2CCCCC2)cc1)C(N)=O` (centres undefined) it is -12.9%.
As for `NC(=O)c1ccc(N2CCN(CCCc3cn[nH]c3)CC2)cc1`, the Percent Effect is -7.64%.
The figure for `COc1cc(Br)c(CNc2ccn(CCC(N)=O)n2)cc1OC` is 3.74%; for `Cc1cc(C)c2[nH]c(C(=O)NCCN3CCNC3=O)c(C)c2c1` it is 11.1%; for `Cc1csc(N2CCN(Cc3ccccn3)CC2)n1` it is -1.61%.
